# According to PMC10954555:
# Key:
# [1] = target: Large ribosomal subunit protein uL1 (UniProt P62906); test: cross-linking mass spectrometry; other
# [2] = target: 60S ribosome subunit biogenesis protein NIP7 homolog (UniProt Q9Y221); test: cross-link between two proteins; cross-linking mass spectrometry; other
# [3] = target: Heat shock cognate 71 kDa protein (UniProt P11142); test: other; cross-linking mass spectrometry; other
# [4] = target: Stress-70 protein, mitochondrial (UniProt P38646); test: cross-link between two proteins; cross-linking mass spectrometry; other
# [5] = target: THO complex subunit 2 (UniProt Q8NI27); test: other; cross-linking mass spectrometry; other
# [6] = target: THO complex subunit 1 (UniProt Q96FV9); test: cross-link between two proteins; cross-linking mass spectrometry; other
# [7] = target: Transcription initiation factor TFIID subunit 5 (UniProt Q15542); test: other; cross-linking mass spectrometry; other
# [8] = target: Transcription initiation factor TFIID subunit 9 (UniProt Q16594); test: other; cross-linking mass spectrometry; other
# Transcription initiation factor TFIID subunit 9, sequence (Q16594 whole entry): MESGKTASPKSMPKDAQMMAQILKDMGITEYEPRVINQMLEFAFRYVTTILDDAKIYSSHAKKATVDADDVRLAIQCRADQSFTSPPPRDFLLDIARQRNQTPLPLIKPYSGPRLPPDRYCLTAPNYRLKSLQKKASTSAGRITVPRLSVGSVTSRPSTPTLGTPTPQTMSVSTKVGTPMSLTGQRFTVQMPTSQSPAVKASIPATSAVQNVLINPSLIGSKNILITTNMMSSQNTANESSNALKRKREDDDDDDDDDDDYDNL
# [9] = target: Transcription initiation factor TFIID subunit 9B (UniProt Q9HBM6); test: other; cross-linking mass spectrometry; other
# Transcription initiation factor TFIID subunit 9B, sequence (Q9HBM6 whole entry): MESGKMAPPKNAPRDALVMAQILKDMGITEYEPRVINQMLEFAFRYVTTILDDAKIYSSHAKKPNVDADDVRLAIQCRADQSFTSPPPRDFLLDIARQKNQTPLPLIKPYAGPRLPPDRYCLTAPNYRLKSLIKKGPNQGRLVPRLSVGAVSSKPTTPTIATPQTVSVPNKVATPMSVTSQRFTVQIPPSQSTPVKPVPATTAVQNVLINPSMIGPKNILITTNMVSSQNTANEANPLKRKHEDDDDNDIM
# [10] = target: Transcription initiation factor TFIID subunit 12 (UniProt Q16514); test: cross-link between two proteins; cross-linking mass spectrometry; other
# Transcription initiation factor TFIID subunit 12, sequence (Q16514 whole entry): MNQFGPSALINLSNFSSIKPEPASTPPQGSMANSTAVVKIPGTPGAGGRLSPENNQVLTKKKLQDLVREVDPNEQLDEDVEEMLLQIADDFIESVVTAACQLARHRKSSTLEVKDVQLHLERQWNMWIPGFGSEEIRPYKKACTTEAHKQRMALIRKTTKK
# [11] = target: ELAV-like protein 1 (UniProt Q15717); test: other; affinity purification or IP with mass spectrometry; other
# [12] = target: Heterogeneous nuclear ribonucleoprotein L (UniProt P14866); test: cross-link between two proteins; affinity purification or IP with mass spectrometry; cross-linking mass spectrometry; other
# [13] = target: DNA topoisomerase 3-alpha (UniProt Q13472); test: cross-link between two proteins; cross-linking mass spectrometry; other
# [14] = target: RecQ-mediated genome instability protein 1 (UniProt Q9H9A7); test: as above
# RecQ-mediated genome instability protein 1, sequence (Q9H9A7 whole entry): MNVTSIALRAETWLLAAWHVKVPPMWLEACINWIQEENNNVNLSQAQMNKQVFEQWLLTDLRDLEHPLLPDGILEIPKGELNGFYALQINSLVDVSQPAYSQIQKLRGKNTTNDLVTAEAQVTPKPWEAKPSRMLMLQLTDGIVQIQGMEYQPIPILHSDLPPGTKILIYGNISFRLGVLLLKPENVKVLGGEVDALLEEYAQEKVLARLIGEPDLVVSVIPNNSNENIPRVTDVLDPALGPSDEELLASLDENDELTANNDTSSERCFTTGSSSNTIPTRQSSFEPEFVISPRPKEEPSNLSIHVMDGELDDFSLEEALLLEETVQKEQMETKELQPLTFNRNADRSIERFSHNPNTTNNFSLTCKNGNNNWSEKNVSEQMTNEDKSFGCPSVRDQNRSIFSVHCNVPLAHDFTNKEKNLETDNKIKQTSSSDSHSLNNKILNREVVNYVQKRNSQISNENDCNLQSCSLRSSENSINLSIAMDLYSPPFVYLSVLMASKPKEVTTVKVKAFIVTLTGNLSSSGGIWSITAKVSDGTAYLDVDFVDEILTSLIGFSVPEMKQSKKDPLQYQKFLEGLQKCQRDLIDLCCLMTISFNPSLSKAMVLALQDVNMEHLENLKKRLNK
# [15] = target: Heterogeneous nuclear ribonucleoprotein A0 (UniProt Q13151); test: as above
# Heterogeneous nuclear ribonucleoprotein A0, sequence (Q13151 whole entry): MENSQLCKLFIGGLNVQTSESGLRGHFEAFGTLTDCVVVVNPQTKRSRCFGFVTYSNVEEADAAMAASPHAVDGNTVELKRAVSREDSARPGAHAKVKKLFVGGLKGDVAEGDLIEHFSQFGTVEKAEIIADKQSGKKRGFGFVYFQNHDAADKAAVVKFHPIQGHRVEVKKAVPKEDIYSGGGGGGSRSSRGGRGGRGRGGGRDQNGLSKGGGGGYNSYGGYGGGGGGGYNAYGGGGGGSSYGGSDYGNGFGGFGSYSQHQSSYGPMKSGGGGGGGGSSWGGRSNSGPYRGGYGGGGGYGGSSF
# [16] = target: Paired amphipathic helix protein Sin3a (UniProt Q96ST3); test: as above
# [17] = target: Pinin (UniProt Q9H307); test: as above
# [18] = target: Polyhomeotic-like protein 2 (UniProt Q8IXK0); test: as above
# [19] = target: Pre-mRNA-processing factor 19 (UniProt Q9UMS4); test: as above
# [20] = target: SAGA-associated factor 29 (UniProt Q96ES7); test: as above
# [21] = target: Sin3 histone deacetylase corepressor complex component SDS3 (UniProt Q9H7L9); test: as above
# Sin3 histone deacetylase corepressor complex component SDS3, sequence (Q9H7L9 whole entry, one chain of several): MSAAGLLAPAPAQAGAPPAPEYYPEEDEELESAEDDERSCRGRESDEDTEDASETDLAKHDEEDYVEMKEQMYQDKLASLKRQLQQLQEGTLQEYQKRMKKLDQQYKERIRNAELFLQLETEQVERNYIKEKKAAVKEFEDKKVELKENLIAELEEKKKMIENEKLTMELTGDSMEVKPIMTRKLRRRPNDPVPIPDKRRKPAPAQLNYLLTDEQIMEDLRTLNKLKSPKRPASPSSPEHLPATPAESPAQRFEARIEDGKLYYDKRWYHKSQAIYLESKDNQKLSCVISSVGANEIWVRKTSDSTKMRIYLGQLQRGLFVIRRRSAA
# [22] = target: Splicing factor 3A subunit 1 (UniProt Q15459); test: as above
# [23] = target: Transcription factor JunD (UniProt P17535); test: as above
# [24] = target: Transcription initiation factor TFIID subunit 3 (UniProt Q5VWG9); test: as above
# [25] = target: Transcription initiation factor TFIID subunit 9 (UniProt Q16594); test: as above
# [26] = target: Transcription initiation factor TFIID subunit 9B (UniProt Q9HBM6); test: as above
# [27] = target: Protein lin-37 homolog (UniProt Q96GY3); test: cross-linking mass spectrometry; other
# Protein lin-37 homolog, sequence (Q96GY3 whole entry, the tested form may be a part): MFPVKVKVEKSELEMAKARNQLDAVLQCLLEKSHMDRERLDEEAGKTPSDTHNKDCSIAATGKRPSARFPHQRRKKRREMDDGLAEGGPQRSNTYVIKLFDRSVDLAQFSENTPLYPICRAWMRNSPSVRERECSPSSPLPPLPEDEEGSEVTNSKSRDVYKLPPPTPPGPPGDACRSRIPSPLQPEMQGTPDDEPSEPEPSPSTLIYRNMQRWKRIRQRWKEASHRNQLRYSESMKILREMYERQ
# [28] = target: Methyl-CpG-binding domain protein 2 (UniProt Q9UBB5); test: other; cross-linking mass spectrometry; other
# [29] = target: Mediator of RNA polymerase II transcription subunit 17 (UniProt Q9NVC6); test: other; cross-linking mass spectrometry; other
# [30] = target: Transcriptional repressor p66-beta (UniProt Q8WXI9); test: other; cross-linking mass spectrometry; other
# Transcriptional repressor p66-beta, sequence (Q8WXI9 whole entry): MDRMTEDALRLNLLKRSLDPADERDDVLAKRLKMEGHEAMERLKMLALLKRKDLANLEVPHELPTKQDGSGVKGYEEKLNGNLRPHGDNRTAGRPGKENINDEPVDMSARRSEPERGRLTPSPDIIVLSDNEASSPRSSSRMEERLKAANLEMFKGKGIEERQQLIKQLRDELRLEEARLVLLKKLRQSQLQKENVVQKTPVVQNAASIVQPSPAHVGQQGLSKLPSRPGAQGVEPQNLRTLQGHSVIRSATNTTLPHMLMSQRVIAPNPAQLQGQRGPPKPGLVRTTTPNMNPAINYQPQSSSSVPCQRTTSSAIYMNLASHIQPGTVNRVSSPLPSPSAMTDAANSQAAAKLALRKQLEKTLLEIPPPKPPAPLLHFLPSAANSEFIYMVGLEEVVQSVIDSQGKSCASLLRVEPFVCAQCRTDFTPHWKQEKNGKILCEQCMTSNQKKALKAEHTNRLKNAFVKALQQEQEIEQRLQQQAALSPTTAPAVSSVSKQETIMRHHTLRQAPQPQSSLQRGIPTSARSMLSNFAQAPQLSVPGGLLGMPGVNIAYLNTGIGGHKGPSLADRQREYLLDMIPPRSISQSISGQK
# [31] = target: Heterogeneous nuclear ribonucleoprotein A/B (UniProt Q99729); test: other; cross-linking mass spectrometry; other
# [32] = target: Transcriptional repressor p66-alpha (UniProt Q86YP4); test: other; cross-linking mass spectrometry; other
# Transcriptional repressor p66-alpha, sequence (Q86YP4 whole entry): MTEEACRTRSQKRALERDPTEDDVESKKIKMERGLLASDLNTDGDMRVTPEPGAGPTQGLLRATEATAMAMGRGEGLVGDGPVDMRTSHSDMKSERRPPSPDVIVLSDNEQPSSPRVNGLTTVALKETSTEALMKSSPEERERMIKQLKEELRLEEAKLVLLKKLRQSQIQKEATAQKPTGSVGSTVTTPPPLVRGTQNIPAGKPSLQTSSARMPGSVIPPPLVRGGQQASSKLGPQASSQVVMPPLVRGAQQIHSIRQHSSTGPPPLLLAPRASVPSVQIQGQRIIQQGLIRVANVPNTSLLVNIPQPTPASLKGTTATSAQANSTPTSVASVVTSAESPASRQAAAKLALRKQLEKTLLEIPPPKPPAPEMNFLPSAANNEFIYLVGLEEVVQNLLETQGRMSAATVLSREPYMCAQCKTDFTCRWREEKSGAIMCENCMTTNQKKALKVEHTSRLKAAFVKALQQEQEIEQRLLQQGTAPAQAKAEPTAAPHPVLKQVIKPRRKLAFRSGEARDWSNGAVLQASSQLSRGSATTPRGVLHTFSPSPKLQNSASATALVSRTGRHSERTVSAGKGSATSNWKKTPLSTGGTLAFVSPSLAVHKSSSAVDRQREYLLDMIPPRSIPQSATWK
# [33] = target: Torsin-1A-interacting protein 1 (UniProt Q5JTV8); test: other; cross-linking mass spectrometry; other
# [34] = target: Spindlin-1 (UniProt Q9Y657); test: other; cross-linking mass spectrometry; other
# [35] = target: Probable ATP-dependent RNA helicase DDX23 (UniProt Q9BUQ8); test: other; cross-linking mass spectrometry; other
# [36] = target: Histone H1.2 (UniProt P16403); test: other; cross-linking mass spectrometry; other
# [37] = target: Apoptotic chromatin condensation inducer in the nucleus (UniProt Q9UKV3); test: cross-linking mass spectrometry; other
# [38] = target: ATP-dependent chromatin remodeler CHD4 (UniProt Q14839); test: other; cross-linking mass spectrometry; other
# [39] = target: Metastasis-associated protein MTA1 (UniProt Q13330); test: other; cross-linking mass spectrometry; other
# [40] = target: RNA-binding protein EWS (UniProt Q01844); test: other; cross-linking mass spectrometry; other
# [41] = target: Serine/arginine-rich splicing factor 1 (UniProt Q07955); test: other; cross-linking mass spectrometry; other
# [42] = target: Trifunctional enzyme subunit beta, mitochondrial (UniProt P55084); test: other; co-fractionation; cross-linking mass spectrometry; other
# [43] = target: THO complex subunit 1 (UniProt Q96FV9); test: cross-linking mass spectrometry; other
# [44] = target: Protein lin-54 homolog (UniProt Q6MZP7); test: other; cross-linking mass spectrometry; other
# Protein lin-54 homolog, sequence (Q6MZP7 whole entry): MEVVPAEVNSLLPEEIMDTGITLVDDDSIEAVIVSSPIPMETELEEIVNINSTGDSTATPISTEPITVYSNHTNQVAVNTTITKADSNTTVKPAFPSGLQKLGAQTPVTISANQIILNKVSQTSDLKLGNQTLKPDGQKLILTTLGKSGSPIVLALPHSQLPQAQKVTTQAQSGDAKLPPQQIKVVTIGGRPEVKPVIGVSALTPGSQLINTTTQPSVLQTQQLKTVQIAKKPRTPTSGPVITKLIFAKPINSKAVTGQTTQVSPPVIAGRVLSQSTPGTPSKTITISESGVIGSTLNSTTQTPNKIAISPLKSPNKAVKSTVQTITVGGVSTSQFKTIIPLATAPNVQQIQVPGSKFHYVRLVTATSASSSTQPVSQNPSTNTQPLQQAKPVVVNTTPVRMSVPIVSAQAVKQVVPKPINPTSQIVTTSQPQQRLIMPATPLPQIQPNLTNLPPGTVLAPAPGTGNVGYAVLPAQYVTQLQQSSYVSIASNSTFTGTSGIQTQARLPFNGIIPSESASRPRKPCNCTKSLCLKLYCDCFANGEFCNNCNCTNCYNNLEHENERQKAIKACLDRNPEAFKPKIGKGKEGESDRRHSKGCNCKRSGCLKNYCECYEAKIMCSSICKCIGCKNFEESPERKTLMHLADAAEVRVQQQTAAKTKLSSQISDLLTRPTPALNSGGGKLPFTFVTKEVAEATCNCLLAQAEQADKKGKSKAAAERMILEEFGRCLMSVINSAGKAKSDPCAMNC
# [45] = target: THO complex subunit 7 (UniProt Q6I9Y2); test: other; cross-linking mass spectrometry; other
# [46] = target: Protein lin-54 homolog (UniProt Q6MZP7); test: cross-linking mass spectrometry; other
# [47] = target: Protein lin-9 homolog (UniProt Q5TKA1); test: cross-linking mass spectrometry; other
# Protein lin-9 homolog, sequence (Q5TKA1 whole entry): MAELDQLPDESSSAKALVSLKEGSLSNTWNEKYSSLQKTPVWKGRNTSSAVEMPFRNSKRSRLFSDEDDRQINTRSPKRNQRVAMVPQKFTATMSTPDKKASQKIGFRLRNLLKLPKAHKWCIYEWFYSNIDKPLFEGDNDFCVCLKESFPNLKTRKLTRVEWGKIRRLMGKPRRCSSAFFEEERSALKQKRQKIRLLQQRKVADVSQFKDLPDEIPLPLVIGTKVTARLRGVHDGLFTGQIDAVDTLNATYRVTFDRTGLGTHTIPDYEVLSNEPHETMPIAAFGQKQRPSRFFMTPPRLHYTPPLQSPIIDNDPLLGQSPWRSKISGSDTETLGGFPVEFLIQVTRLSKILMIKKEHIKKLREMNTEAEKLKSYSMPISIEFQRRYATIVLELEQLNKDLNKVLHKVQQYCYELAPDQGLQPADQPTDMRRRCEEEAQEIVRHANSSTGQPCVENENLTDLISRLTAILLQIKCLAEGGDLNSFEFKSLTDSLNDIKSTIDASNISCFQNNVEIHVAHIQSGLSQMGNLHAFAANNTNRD
# [48] = target: Methylcrotonoyl-CoA carboxylase beta chain, mitochondrial (UniProt Q9HCC0); test: other; cross-linking mass spectrometry; other
# [49] = target: Heterogeneous nuclear ribonucleoprotein Q (UniProt O60506); test: other; cross-linking mass spectrometry; other
# Transcription initiation factor TFIID subunit 10, Q12962, sequence (Q12962 whole entry): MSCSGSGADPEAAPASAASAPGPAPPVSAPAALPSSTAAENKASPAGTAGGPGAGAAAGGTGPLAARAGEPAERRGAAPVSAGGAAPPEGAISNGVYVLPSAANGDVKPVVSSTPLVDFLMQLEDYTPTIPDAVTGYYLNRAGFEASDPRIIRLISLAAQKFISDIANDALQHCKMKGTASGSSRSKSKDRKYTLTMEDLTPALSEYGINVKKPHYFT
substance,measurement,setting,value
"28S rRNA (cytosine(4447)-C(5))-methyltransferase, P46087",listed as a hit,[1],yes
same,listed as a hit,[2],yes
"Endoplasmic reticulum chaperone BiP, P11021",listed as a hit,[3],yes
same,listed as a hit,[4],yes
"THO complex subunit 7, Q6I9Y2",listed as a hit,[5],yes
same,listed as a hit,[6],yes
"Transcription initiation factor TFIID subunit 4, O00268",listed as a hit,[7],yes
same,listed as a hit,[8],yes
same,listed as a hit,[9],yes
same,listed as a hit,[10],yes
"Heterogeneous nuclear ribonucleoproteins C1/C2, P07910",listed as a hit,[11],yes
same,listed as a hit,[12],yes
"RecQ-like DNA helicase BLM, P54132",listed as a hit,[13],yes
same,listed as a hit,[14],yes
"Heterogeneous nuclear ribonucleoproteins A2/B1, P22626",listed as a hit,[15],yes
"Heterogeneous nuclear ribonucleoprotein A1, P09651",listed as a hit,[15],yes
"Histone deacetylase complex subunit SAP30, O75446",listed as a hit,[16],yes
"RNA-binding protein with serine-rich domain 1, Q15287",listed as a hit,[17],yes
"E3 ubiquitin-protein ligase RING1, Q06587",listed as a hit,[18],yes
"Pre-mRNA-splicing factor SPF27, O75934",listed as a hit,[19],yes
"DNA topoisomerase 3-alpha, Q13472",listed as a hit,[14],yes
"Transcriptional adapter 3, O75528",listed as a hit,[20],yes
"Breast cancer metastasis-suppressor 1-like protein, Q5PSV4",listed as a hit,[21],yes
"Paired amphipathic helix protein Sin3a, Q96ST3",listed as a hit,[21],yes
"Splicing factor 3B subunit 2, Q13435",listed as a hit,[22],yes
"Cyclic AMP-dependent transcription factor ATF-2, P15336",listed as a hit,[23],yes
"Transcription initiation factor TFIID subunit 10, Q12962",listed as a hit,[10],yes
same,listed as a hit,[24],yes
same,listed as a hit,[25],yes
"Transcription initiation factor TFIID subunit 12, Q16514",listed as a hit,[25],yes
same,listed as a hit,[26],yes
"Protein lin-54 homolog, Q6MZP7",listed as a hit,[27],yes
"Transcriptional repressor p66-beta, Q8WXI9",listed as a hit,[28],yes
"Transcription initiation factor TFIID subunit 6, P49848",listed as a hit,[9],yes
"Mediator of RNA polymerase II transcription subunit 6, O75586",listed as a hit,[29],yes
"Transcriptional repressor p66-alpha, Q86YP4",listed as a hit,[30],yes
"Heterogeneous nuclear ribonucleoprotein U, Q00839",listed as a hit,[31],yes
"ATP-dependent chromatin remodeler CHD4, Q14839",listed as a hit,[32],yes
same,listed as a hit,[30],yes
"Prelamin-A/C, P02545",listed as a hit,[33],yes
"Spindlin interactor and repressor of chromatin-binding protein, Q9BUA3",listed as a hit,[34],yes
"CD2 antigen cytoplasmic tail-binding protein 2, O95400",listed as a hit,[35],yes
"Histone H1.3, P16402",listed as a hit,[36],yes
"Histone deacetylase complex subunit SAP18, O00422",listed as a hit,[37],yes
"Metastasis-associated protein MTA2, O94776",listed as a hit,[38],yes
same,listed as a hit,[39],yes
same,listed as a hit,[32],yes
same,listed as a hit,[30],yes
"RNA-binding protein FUS, P35637",listed as a hit,[40],yes
"Serine/arginine-rich splicing factor 3, P84103",listed as a hit,[41],yes
"Trifunctional enzyme subunit alpha, mitochondrial, P40939",listed as a hit,[42],yes
"THO complex subunit 2, Q8NI27",listed as a hit,[43],yes
"Protein lin-9 homolog, Q5TKA1",listed as a hit,[27],yes
same,listed as a hit,[44],yes
"THO complex subunit 5, Q13769",listed as a hit,[5],yes
same,listed as a hit,[45],yes
"Protein lin-52 homolog, Q52LA3",listed as a hit,[27],yes
same,listed as a hit,[46],yes
same,listed as a hit,[47],yes
"Methylcrotonoyl-CoA carboxylase subunit alpha, mitochondrial, Q96RQ3",listed as a hit,[48],yes
"Heterogeneous nuclear ribonucleoprotein R, O43390",listed as a hit,[49],yes
